Screening data (PubChem BioAssay)
HepG2 tox – qHTS for Inhibitors of TGF-b: Cytotox Counterscreen. Potency, µM (doses to about 46.1 µM), hits mostly cytotoxic. HepG2 CAGA-GFP viability, ATP luminescence, 18 h. 410,000 compounds, 0.76% hits
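HepG2 CAGA-GFP cells (1000/well, DMEM with 1% FBS) received compound, then TGF-beta at 500 pg/mL final, and were incubated 18 hours at 37 degrees C. Viability was read by CellTiter-Glo luminescence. Media-only wells were set as complete cell-killing and DMSO as no toxicity.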
S-ASM inh – Inhibitors of Secretory Acid Sphingomyelinase (S-ASM): qHTS. 340,000 compounds, 0.006% hits. Sphingomyelin phosphodiesterase (Homo sapiens), P17405. AID 504937, 2011. Potency, µM (doses to about 57.5 µM), hits mostly inhibitors. placental ASM, HMU-PC fluorogenic substrate, 60 min
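Human placenta-derived ASM enzyme was preincubated with compound for 10 minutes at room temperature, then given fluorogenic substrate HMU-PC0 (9 uM final) for 60 minutes at 37 °C; a pH 10 stop preceded fluorescence reading at Ex 386/Em 447 nm.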
TDP1 cell CPT – qHTS for Inhibitors of human tyrosyl-DNA phosphodiesterase 1 (TDP1): qHTS in cells in presence of CPT; chicken DT40 Tdp1-/-;hTDP1 cells + 20 nM CPT, ATP luminescence, 48 h; 420,000 compounds, 12% hits; Potency, µM (titrated, usually from 46.2 µM), hits mostly inhibitors; AID 686979, 2013; note: nearly all actives have a fitted effect of over 55% in size
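Chicken DT40 Tdp1-/- cells complemented with human TDP1, 400 cells/well, exposed to compounds plus 20 nM camptothecin for at least 48 h at 37 C; viability read as ATP content by CellTiter-Glo luminescence.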
TGFb inhibitor – qHTS for Inhibitors of TGF-b; AID 588855, 2011; 410,000 compounds, 1.2% hits; Potency, µM (doses to about 46.1 µM), usual class: inhibitors; HepG2 CAGA-GFP TGF-b/SMAD3 reporter, GFP fluorescence, 18 h; TGF-beta stimulated, 500 pg/mL final; note: nearly all actives have a fitted effect of over 65% in size
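HEPG2 CAGA-GFP reporter cells (1000/well, DMEM with 1% FBS) received compounds, then recombinant TGF-beta at 500 pg/mL final for 18 hours at 37 degrees C. Per-cell GFP summed per well was normalised to unstimulated and stimulated DMSO controls before curve fitting.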
TDP1 cell noCPT – qHTS for Inhibitors of human tyrosyl-DNA phosphodiesterase 1 (TDP1): qHTS in cells in absence of CPT. DT40 Tdp1-/- hTDP1 cells, no CPT, ATP luminescence, 48 h. Potency, µM (titrated, usually from 46.2 µM), usual class: inhibitors. 420,000 compounds, 15% hits; note: nearly all actives have a fitted effect of over 55% in size
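Readout: luminescence from CellTiter-Glo after 30 min in the dark at RT. Cells: DT40 Tdp1-/- with stable hTDP1, 400/well. Exposure: compounds alone, ≥48 hr, 37 °C.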
IL-1B inflam inh – qHTS for Inhibitors of Inflammasome Signaling: IL-1-beta AlphaLISA Primary Screen; AID 743279, 2014; THP-1 LPS/ATP IL-1B secretion, AlphaLISA, 16 h; active compounds read low; 360,000 compounds, 4.7% hits; activity change, % at 57.5 µM; in the data active = activity change below about -50%; inconclusive = mostly about -30% to -49%
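Secreted IL-1B measured by AlphaLISA bead assay after 16 h compound exposure of THP-1 cells; compounds (final up to 57.5 uM) added 1 h before LPS (250 ng/mL) and ATP (1.25 mM) stimulation; lower signal means less secretion.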
Hits are given with their value; n = inactive; u = inconclusive; x = no result shown; ! = a repeat was not active; [ ] = another dose, or the depositor's remark. Sampled rows, rich in hits. Any-hit rate of the full collection: about 19%. Unless noted, calls come from the whole dose curve; as a rule, active = well fitted curve in the direction sought with a large enough effect; inconclusive = small, poorly fitted or top-dose-only effect, or another doubt; inactive = no such curve, though single readings can be large; an effect the other way counts as inactive or inconclusive.

SMILES	HepG2 tox	S-ASM inh	TDP1 cell CPT	TGFb inhibitor	TDP1 cell noCPT	IL-1B inflam inh
CC(C)(C)C1CCC(OC(=O)CN2CCOCC2)CC1 (stereo not given)	n	n	n	n	n	n
CC1/C(=N/O)CC(c2ccccc2)NC1c1ccccc1 (stereo not given)	n	n	u	n	u	n
Cc1ccccc1-c1cc2nc(NCc3ccc(N(C)C)cc3)n(C)c(=O)c2s1	n	x	u	u	16.4µM	n
COCC(=O)Nc1cc(C(=O)N2CCc3ccccc3C2)c2c(c1)nc(-c1ccncc1)n2C	x	x	n[9.04 µM]	x	n	x
COc1cc(OC)cc(-c2nnc(SCC(=O)N3CCC(C)CC3)o2)c1	n	x	u	n	u	x
Cc1cccn2c(=O)c(C(=O)NC3CC(C)CC(C)(C)C3)c(O)nc12 (stereo not given)	n	n	7.31µM	n	7.31µM	n
Cc1ccc(CNC(=O)CSc2c3c(nc4cc(Cl)ccc24)CCCC3)o1	n	n	u	u	u	-67.6
O=C(CSc1nnc(-c2cccs2)o1)Oc1ccccc1Cl	n	x	n	n	n	x
O=C(O)COc1ccccc1/C=N/NC(=O)CN1CCN(Cc2ccc(Cl)cc2)CC1	n	n	n	n	n	n
CC(C)NC(=O)C1(C)CCN1C(=O)c1c(F)cccc1F (stereo not given)	n	x	n	n	n	n
COc1ccc(N=CC2=C(O)CC(c3ccccc3)CC2=O)c(OC)c1 (stereo not given)	n	n	18µM	n	15µM	n
Cc1ccc(C(=O)c2ccc(C)cc2)cc1	n	n	u	n	n	n
CCc1cccc(NC(=O)c2c(N3CCCC3=O)c3cc(C)ccc3n2C)c1	n	x	x	u	x	x
COc1ccc(S(=O)(=O)N2CCOCC2)cc1NC(=O)CN1C(=O)NC2(CCCC2)C1=O	n	n	n	n	n	n
COc1ccccc1-c1cnn2c(NCc3ccccc3)cc(C)nc12	n	n	u	n	u	n
O=c1c2cc(F)ccc2sn1-c1ccc(F)cc1	n	n	2.6µM	16µM	3.3µM	-114
Cc1cc(C)c(S(=O)(=O)NCc2ccncc2)c(C)c1	n	n	7.3µM	n	7.3µM	n
COc1ccc(C(=O)N/N=C/c2ccccc2OC(=O)c2ccccc2)cc1	n	n	0.58µM	u	0.52µM	n
COc1ccc(-c2csc(NC(=O)c3cc(C)oc3C)n2)cc1OC	n	n	u	n	18µM	-84
Cc1ccc(CN2C(=O)c3ccccc3Sc3ccc(C(=O)N4CCOCC4)cc32)cc1	n	x	u	u	u	x
CCOC(=O)[C@]12CCC=C1N(CCC1=CCCCC1)C(=O)[C@H](CC(=O)NCCCOC)C2	x	x	n	x	u	n
Cc1ccccc1Cn1c(-c2cccs2)nc2ccccc21	n	x	u	u	16µM	x
CC1(CCl)N([O-])C2=C(CCCC2)[N+]1=O (stereo not given)	n	n	n	n	n	n
CC1CCCCN1CCCNC(=O)Cn1ncc2c3ccccc3n(Cc3ccccc3F)c2c1=O (stereo not given)	n	x	u	n	18µM	x
CCc1ccccc1NC(=O)C1CCN(S(=O)(=O)c2cn(C)cn2)CC1	n	x	n	n	n	x
SMILES	HepG2 tox	S-ASM inh	TDP1 cell CPT	TGFb inhibitor	TDP1 cell noCPT	IL-1B inflam inh
Cc1[nH]n(-c2ccccc2)c(=S)c1C=Nc1ccc([N+](=O)[O-])cc1	n	n	13µM	u	23µM	n
Cc1c(C(=O)N/N=C/c2ccc(-c3ccccc3[N+](=O)[O-])o2)sc(N)c1C#N	n	n	16µM	5µM	13µM	n
Cc1ccc(NC(=O)c2c(C)oc3ncn(CC(C)C)c(=O)c23)nc1	n	x	13µM	n	9.2µM	x
Cc1cc(NS(=O)(=O)c2ccc(NC(=O)c3ccc([N+](=O)[O-])s3)cc2)nc(C)n1	n	n	n	u	n	-53
Cc1ccc(NC(=S)NC(=O)c2ccc(F)cc2)cc1S(=O)(=O)Nc1cccc(Cl)c1	n	n	5.17µM	n	5.8µM	u
Cc1noc(C)c1COc1ccccc1C(=O)N1CCN(c2cccc(Cl)c2)CC1	n	n	u	u	u	n
CSc1ncc(C(=O)N2CCN(c3cccc(Cl)c3)CC2)c(C)n1	n	x	u	u	16µM	x
